# From the supplement of paper PMC7411054
# Structures can show the parent of a compound that is named as a salt.
# Key:
# Details in all cases: treatment time: 24 h
# A549-ACTB-RAB5A = test: phenotypically active (imaging signature differs from DMSO and reproducible) at any of 0.3-9 uM (binary (1 = active, 0 = inactive)); higher = active
# Outline: (§1)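 Cells from fifteen gene-edited reporter lines (A549, HepG2 and WPMY1) were treated for 24 h at 0.3, 1, 3 or 9 µM and imaged live, four wells per condition. Features were normalised per well to solvent control wells. A condition deviated if ≥3 of 4 wells passed the 95th percentile of control Euclidean distances and was reproducible if its median replicate Pearson correlation beat the 95th percentile of non-replicates; phenotypic activity needed both.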
# A549-CANX-COX4 = test: as above
# Outline: as §1
# A549-GM130-SQSTM1 = test: as above
# Outline: as §1
# A549-TUBA1B-RELA = test: as above
# Outline: as §1
# HepG2-ACTB-RAB5A = test: as above
# Outline: as §1
# HepG2-CANX-COX4 = test: as above
# Outline: as §1
# HepG2-GM130-SQSTM1 [1] = test: as above
# Outline: as §1
# HepG2-TUBA1B-RELA = test: as above
# Outline: as §1
# WPMY1-ACTB-RAB5A [2] = test: as above
# Outline: as §1
# WPMY1-CANX-COX4 [3] = test: as above
# Outline: as §1
# WPMY1-GM130-SQSTM1 [4] = test: as above
# Outline: as §1
# WPMY1-TUBA1B-RELA [5] = test: as above
# Outline: as §1
# HepG2-GM130-SQSTM1 [6] = test: lowest phenotypically active concentration; higher = less potent
# Outline: as §1
# WPMY1-ACTB-RAB5A [7] = test: as above
# Outline: as §1
# WPMY1-CANX-COX4 [8] = test: as above
# Outline: as §1
# A549-TP53BP1-CLTA = test: phenotypically active (imaging signature differs from DMSO and reproducible) at any of 0.3-9 uM (binary (1 = active, 0 = inactive)); higher = active
# Outline: as §1
# HepG2-TP53BP1-CLTA = test: as above
# Outline: as §1
# WPMY1-TP53BP1-CLTA = test: as above
# Outline: as §1
# WPMY1-GM130-SQSTM1 [9] = test: lowest phenotypically active concentration; higher = less potent
# Outline: as §1
# WPMY1-TUBA1B-RELA [10] = test: as above
# Outline: as §1
Compound,phenotypically active (A549-ACTB-RAB5A),phenotypically active (A549-CANX-COX4),phenotypically active (A549-GM130-SQSTM1),phenotypically active (A549-TUBA1B-RELA),phenotypically active (HepG2-ACTB-RAB5A),phenotypically active (HepG2-CANX-COX4),phenotypically active (HepG2-GM130-SQSTM1 [1]),phenotypically active (HepG2-TUBA1B-RELA),phenotypically active (WPMY1-ACTB-RAB5A [2]),phenotypically active (WPMY1-CANX-COX4 [3]),phenotypically active (WPMY1-GM130-SQSTM1 [4]),phenotypically active (WPMY1-TUBA1B-RELA [5]),lowest phenotypically active concentration (HepG2-GM130-SQSTM1 [6]) [µM],lowest phenotypically active concentration (WPMY1-ACTB-RAB5A [7]) [µM],lowest phenotypically active concentration (WPMY1-CANX-COX4 [8]) [µM],phenotypically active (A549-TP53BP1-CLTA),phenotypically active (HepG2-TP53BP1-CLTA),phenotypically active (WPMY1-TP53BP1-CLTA),lowest phenotypically active concentration (WPMY1-GM130-SQSTM1 [9]) [µM],lowest phenotypically active concentration (WPMY1-TUBA1B-RELA [10]) [µM]
C[C@H](CS)C(=O)N1CCC[C@H]1C(=O)O [captopril],0 (inactive),0 (inactive),0 (inactive),0 (inactive),0 (inactive),0 (inactive),0 (inactive),0 (inactive),0 (inactive),0 (inactive),0 (inactive),0 (inactive),,,,,,,,
CCN1CCN(C(c2cccnc2)c2cc(Cl)c3cccnc3c2O)CC1 (stereo not drawn),,1 (active),,,1 (active),1 (active),1 (active),1 (active),1 (active),1 (active),0 (inactive),0 (inactive),9,9,9,1 (active),1 (active),1 (active),,
CCN1CCN(c2ccc(Nc3cc(N(C)C(=O)Nc4c(Cl)c(OC)cc(OC)c4Cl)ncn3)cc2)CC1,,0 (inactive),,,0 (inactive),0 (inactive),0 (inactive),0 (inactive),1 (active),0 (inactive),1 (active),0 (inactive),,9,,0 (inactive),0 (inactive),0 (inactive),9,
C/C(=C/c1ccc(C(=O)O)cc1)c1ccc2c(c1)C(C)(C)CCC2(C)C,,0 (inactive),,,0 (inactive),0 (inactive),0 (inactive),0 (inactive),0 (inactive),1 (active),1 (active),0 (inactive),,,9,0 (inactive),0 (inactive),1 (active),3,
CCN1CCN(c2cc(-c3ccc(F)cc3)c3c(n2)CCCCCC3)CC1 [blonanserin],,0 (inactive),,,1 (active),1 (active),1 (active),1 (active),1 (active),0 (inactive),0 (inactive),1 (active),9,9,,1 (active),1 (active),1 (active),,9
CCCCC1C(=O)N(c2ccccc2)N(c2ccc(O)cc2)C1=O (stereo not drawn) [oxyphenbutazone],,0 (inactive),,,0 (inactive),0 (inactive),0 (inactive),0 (inactive),0 (inactive),0 (inactive),0 (inactive),1 (active),,,,0 (inactive),0 (inactive),0 (inactive),,9
COc1cc([C@@H]2c3cc4c(cc3[C@@H](O[C@@H]3O[C@@H]5CO[C@@H](C)O[C@H]5[C@H](O)[C@H]3O)[C@H]3COC(=O)[C@H]23)OCO4)cc(OC)c1O [etoposide],,1 (active),,,1 (active),1 (active),1 (active),1 (active),1 (active),1 (active),1 (active),1 (active),1,1,1,1 (active),1 (active),1 (active),1,≤ 0.3
Cc1ccc(S(=O)(=O)/C=C/C#N)cc1,,0 (inactive),,,0 (inactive),0 (inactive),0 (inactive),0 (inactive),0 (inactive),1 (active),1 (active),0 (inactive),,,9,0 (inactive),0 (inactive),0 (inactive),9,
CCOc1cc(N2CCC(O)CC2)ccc1Nc1ncc2c(n1)N(C)c1ccccc1C(=O)N2C,,1 (active),,,1 (active),1 (active),1 (active),1 (active),1 (active),1 (active),1 (active),1 (active),3,3,3,1 (active),1 (active),1 (active),3,9
NCCNS(=O)(=O)c1cccc2cnccc12 [H-9 dihydrochloride],,0 (inactive),,,0 (inactive),0 (inactive),0 (inactive),0 (inactive),1 (active),0 (inactive),0 (inactive),0 (inactive),,9,,0 (inactive),0 (inactive),0 (inactive),,
CC[C@H](C)[C@H](NC(=O)OCc1ccccc1)C(=O)N[C@@H](CCC(=O)OC(C)(C)C)C(=O)N[C@@H](C)C(=O)N[C@H](C=O)CC(C)C,,1 (active),,,1 (active),1 (active),1 (active),1 (active),1 (active),1 (active),1 (active),1 (active),≤ 0.3,≤ 0.3,≤ 0.3,1 (active),1 (active),1 (active),≤ 0.3,≤ 0.3
C[C@H]1O[C@H](O[C@H]2[C@H](O)[C@@H](O)[C@@H](O[C@H]3[C@H](O)[C@@H](O)[C@H](O)O[C@@H]3CO)O[C@@H]2CO)[C@H](O)[C@@H](O)[C@@H]1N[C@H]1C=C(CO)[C@@H](O)[C@H](O)[C@H]1O [Acarbose],,0 (inactive),,,0 (inactive),0 (inactive),0 (inactive),0 (inactive),0 (inactive),0 (inactive),0 (inactive),0 (inactive),,,,0 (inactive),0 (inactive),0 (inactive),,
